Our source for the Potency and Z-AUC values is PubChem BioAssay (NCATS).

Values joined by “and” are separate entries in the source; they are usually repeats but may differ in a detail not shown here. Equal entries are not always repeated. Records with an inconclusive call do not appear. Active and inactive are the calls of the source. Unless noted, the call rests on the fitted dose curve; in most records, active means well fitted curve in the direction sought with a large enough effect; inconclusive means small, poorly fitted or top-dose-only effect, or another doubt; inactive means no such curve, though single readings can be large; an effect the other way counts as inactive or inconclusive.

A short description of assay [1]: qHTS to identify inhibitors of the type 1 interferon - major histocompatibility complex class I in skeletal muscle: primary screen against the NCATS Mechanism Interrogation Plate v5.0 (MIPE) Libary (AID 1347411). Further: nearly all actives have a fitted effect of over 65% in size. Further: potency means the concentration at half of the fitted maximal effect. The gist of the method:
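Immortalized human C25cl48 myoblasts with HiBit knocked into endogenous HLA-B*08:01 were stimulated with 4.0 ng/ml IFN-beta and exposed to compounds (11-point 1:3 titration, top 46 uM final) for 24 hrs at 37 C; HiBiT lytic luminescence measured.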
A general note: Quantitative high-throughput screening tests each substance at several concentrations.

The nature of assay [2]: Primary qHTS for inhibitors of nuclear receptor binding SET domain protein 2 (NSD2) in an isogenic RCH-ACV NSD2 p.E1099K mutant (9B) (AID 1645876). Further: nearly all actives have a fitted effect of over 70% in size. Further: potency means the concentration at half of the fitted maximal effect.
Assay [3] is described as follows: Primary qHTS for inhibitors of nuclear receptor binding SET domain protein 2 (NSD2) in an RCH-ACV wild type WT cells (2C) (AID 1645877). Further: nearly all actives have a fitted effect of over 70% in size. Further: potency means the concentration at half of the fitted maximal effect.
Assay [4] has as its target Glutathione peroxidase 1 (Homo sapiens) (UniProt P07203). Description: Primary qHTS Assay for Inhibitors of Recombinant Selenoprotein Glutathione Peroxidase 1 (GPX1) (AID 1845191). Further: nearly all actives have a fitted effect of over 65% in size. The method, boiled down:
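GR-coupled assay: compounds preincubated 30 min at room temperature with GPX1, then reaction started with CHP; final 10 nM GPX1, 1 mM GSH, 0.5 mM CHP, 0.5 mM NADPH, 100 nM GR, 0.01% BSA, pH 7.5 Tris buffer. NADPH fluorescence (340/450 nm) read at 0 and 15 min.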

Assay [5] concerns the target Phospholipid hydroperoxide glutathione peroxidase GPX4 (Homo sapiens) (UniProt P36969). Kind of assay: Primary qHTS Assay for Inhibitors of Recombinant Selenoprotein Glutathione Peroxidase 4 (GPX4) (AID 1845192). Further: nearly all actives have a fitted effect of over 65% in size. Further: potency means the concentration at half of the fitted maximal effect. As to conditions: outcome: dose series up to 50 µM unless noted. The method, boiled down: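 GR-coupled assay: recombinant GPX4 preincubated 30 min with compound at room temperature; final 200 nM GPX4, 1 mM GSH, 0.5 mM cumene hydroperoxide, 0.5 mM NADPH, 100 nM GR, 0.01% BSA, pH 7.5 Tris. NADPH fluorescence (340/450 nm) read at 0 and 15 min.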

Assay [6] is described as follows: qHTS drug screen for cell cycle checkpoint inhibitors in PARPi-resistant BRCA-mutant ovarian cancer cell lines. (AID 1963452; calls by dose curve). As to conditions: PEO1/OlaR viability, CellTiter-Glo luminescence, 96 h, stronger effect = lower value. The gist of the method:
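PEO1, PEO4 and PEO1/OlaR ovarian cancer cells, 600 per well, exposed 96 h at 37C to a dilution series. Viability read by CellTiter-Glo luminescence, normalized to DMSO and empty wells; activity summarized as Z-AUC.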

The mark [7] stands for this setting: measured here: PEO1 parental Z-AUC.

Glutathione peroxidase 1 (Homo sapiens), sequence (P07203 whole entry, looked up): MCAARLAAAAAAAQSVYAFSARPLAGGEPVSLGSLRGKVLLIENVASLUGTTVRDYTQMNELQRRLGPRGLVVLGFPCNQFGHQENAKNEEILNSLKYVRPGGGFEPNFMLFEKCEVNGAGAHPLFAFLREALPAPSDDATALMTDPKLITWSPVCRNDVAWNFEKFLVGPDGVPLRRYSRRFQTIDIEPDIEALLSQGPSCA
Phospholipid hydroperoxide glutathione peroxidase GPX4 (Homo sapiens), sequence (P36969 whole entry, looked up): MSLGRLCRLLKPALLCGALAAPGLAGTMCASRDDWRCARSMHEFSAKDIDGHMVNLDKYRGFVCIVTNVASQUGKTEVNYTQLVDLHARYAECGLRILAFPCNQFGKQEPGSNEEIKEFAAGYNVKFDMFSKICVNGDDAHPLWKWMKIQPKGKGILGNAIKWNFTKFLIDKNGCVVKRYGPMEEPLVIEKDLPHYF

On to `CCCNC(=O)[C@H]1O[C@@H]1C(=O)N[C@H](C(=O)N1CCC[C@H]1C(=O)OC)C(C)CC` (stereo partly specified), for which the Potency entry in assay [1], in assay [4] and in assay [5] was “inactive” throughout. Besides, the Potency in assay [2] was 6.61 µM (active); in assay [3], 7.42 µM (active). The Z-AUC was 0.833 (inactive) in assay [6], 0.0577 in assay [6] (setting [7]) and 0.0351 in assay [6] (measured here: PEO4 Z-AUC).
In the case of `Nc1n[n+]([O-])c2ccccc2[n+]1[O-]`, the Potency result in assay [1], in assay [4] and in assay [5] was “inactive” each time. In addition, the Potency in assay [2] was 18.6 µM (active); in assay [3], 10.5 µM (active). Further, the Z-AUC is -0.469 (inactive) in assay [6], -1.12 in assay [6] (setting [7]) and -1.08 in assay [6] (measured here: PEO4 Z-AUC).
Regarding `COc1cc2c(Oc3ccc4[nH]c(C)cc4c3F)ccnc2cc1OCC1(N)CC1`, the Potency result in assay [1], in assay [4] and in assay [5] was “inactive” each time. The Potency is 5.9 µM (active) in assay [2] and 3.72 µM (active) in assay [3]. Moreover, the figures for the Z-AUC in assay [6], in assay [6] (setting [7]) and in assay [6] (measured here: PEO4 Z-AUC) were 0.184 (inactive), 0.236 and 0.196, respectively.
Turning to `C=C1C(=O)O[C@H]2C[C@H](C)C(/C=C/C(C)=O)=CC[C@H]12`, the Potency in assay [1] was 6.58 µM (active); in assay [2], 1.48 µM (active); in assay [3] it was 1.32 µM (active). Further, the Potency result in assay [4] and in assay [5] was “inactive” throughout. Besides, the Z-AUC in assay [6] is 0.205 (inactive); in assay [6] (setting [7]) it was -0.357; in assay [6] (measured here: PEO4 Z-AUC) it was -0.273.
In the case of `C[C@H]1O[C@H](O[C@H]2[C@H](O)[C@@H](O)[C@@H](O[C@H]3[C@H](O)[C@@H](O)C(O)O[C@@H]3CO)O[C@@H]2CO)[C@H](O)[C@@H](O)[C@@H]1N[C@H]1C=C(CO)[C@@H](O)[C@H](O)[C@H]1O` (stereo partly specified), the Potency entry in assay [1], in assay [2], in assay [3], in assay [4] and in assay [5] was “inactive” in each case. Also, the Z-AUC in assay [6] was 0.621 (inactive); in assay [6] (setting [7]), 1.06; in assay [6] (measured here: PEO4 Z-AUC), 0.614.
With `COc1ccc([C@@H](O)[C@@H](C)Oc2ccc([C@H]3O[C@H](c4ccc(O[C@H](C)[C@H](O)c5ccc(OC)c(OC)c5)c(OC)c4)[C@H](C)[C@H]3C)cc2OC)cc1OC`, the Potency result in assay [1], in assay [4] and in assay [5] was “inactive” each time. In addition, the Potency in assay [2] and in assay [3] was 5.25 µM (active) throughout. In addition, the values for the Z-AUC in assay [6], in assay [6] (setting [7]) and in assay [6] (measured here: PEO4 Z-AUC) were -1.98 (inactive), -3.67 and -2.38, respectively.
With `C/C(=N\NC(=S)N1CCC1)c1ccccn1`, the Potency entry in assay [1], in assay [4] and in assay [5] was “inactive” throughout. In addition, the values for the Potency in assay [2] and in assay [3] were 0.0105 µM (active) and 0.0093 µM (active), respectively. For the same compound, the results for the Z-AUC in assay [6], in assay [6] (setting [7]) and in assay [6] (measured here: PEO4 Z-AUC) were -0.969 (inactive), -1.12 and -1.07, respectively.
`O=C(Nc1ccccc1)Nc1ccc(-c2ccc(C(=O)[C@@H]3CCC[C@H]3C(=O)O)cc2)cc1`: the Potency result in assay [1], in assay [2], in assay [3] and in assay [4] was “inactive” each time. Further, in assay [5], the Potency was 12.8 µM (active). Besides, the Z-AUC is 1.01 (inactive) in assay [6], 0.577 in assay [6] (setting [7]) and 0.797 in assay [6] (measured here: PEO4 Z-AUC).
`Nc1nccc(-c2c(-c3ccc(F)cc3)ncn2C2CCN(Cc3ccon3)CC2)n1`: the Potency entry in assay [1], in assay [4] and in assay [5] was “inactive” in each case. Further, the Potency in assay [2] and in assay [3] was 7.42 µM (active) each time. For the same compound, the Z-AUC in assay [6] was 0.042 (inactive); in assay [6] (setting [7]), 0.6; in assay [6] (measured here: PEO4 Z-AUC) it was 0.374.
Consider `C=CC(=O)N1CCC[C@H](n2c(=O)n(-c3ccc(Oc4ccccc4)cc3)c3c(N)ncnc32)C1`, for which the Potency result in assay [1], in assay [4] and in assay [5] was “inactive” throughout. Also, the Potency in assay [2] and in assay [3] was 2.09 µM (active) each time. The Z-AUC in assay [6] is -0.0902 (inactive); in assay [6] (setting [7]), 0.044; in assay [6] (measured here: PEO4 Z-AUC), -0.151.
Take `CC(C)(O)CNc1ncc(-c2ccnc(Nc3ccncc3)n2)c(CC2CC2)n1`: the Potency in assay [1] is 16.5 µM (active); in assay [2] it was 4.17 µM (active); in assay [3], 3.72 µM (active). For the same compound, the Potency entry in assay [4] and in assay [5] was “inactive” throughout. The Z-AUC in assay [6] was -0.109 (inactive); in assay [6] (setting [7]), -0.212; in assay [6] (measured here: PEO4 Z-AUC), 0.228.
In the case of `COc1cc(C(=O)NC(N)=Nc2ccc(C)c(NC(=O)c3ccc(-c4ccccc4)cc3)c2)cc(OC)c1OC`, the Potency entry in assay [1], in assay [4] and in assay [5] was “inactive” in each case. In addition, the figures for the Potency in assay [2] and in assay [3] were 13.2 µM (active) and 11.8 µM (active), respectively. Also, the Z-AUC is 0.647 (inactive) in assay [6], 0.261 in assay [6] (setting [7]) and 0.136 in assay [6] (measured here: PEO4 Z-AUC).
For the compound `CNC(=O)Cn1cc(-c2ccc3c(c2)C(F)CC32NC(=O)N(CC(=O)N(Cc3ccc(F)cc3)[C@@H](C)C(F)(F)F)C2=O)cn1` (stereo partly specified), the Potency entry in assay [1], in assay [4] and in assay [5] was “inactive” in each case. The Potency was 0.0525 µM (active) in assay [2] and 0.0661 µM (active) in assay [3]. For the same compound, the Z-AUC in assay [6] was 0.811 (inactive) and 1.3 (inactive); in assay [6] (setting [7]) it was 0.434 and 1.73; in assay [6] (measured here: PEO4 Z-AUC), 0.0101 and 0.997.
For `NCC(=O)Nc1cncc(-c2nn3c(=O)cc(N4CCNCC4)nc3s2)c1`, the Potency entry in assay [1], in assay [2], in assay [3], in assay [4] and in assay [5] was “inactive” in each case. The values for the Z-AUC in assay [6], in assay [6] (setting [7]) and in assay [6] (measured here: PEO4 Z-AUC) were 0.673 (inactive), 0.487 and 1.13, respectively.
For the compound `CN1C(=O)[C@@H](NC(=O)c2n[nH]c(Cc3ccccc3)n2)COc2ccccc21`, the Potency entry in assay [1], in assay [2], in assay [3], in assay [4] and in assay [5] was “inactive” each time. The Z-AUC in assay [6] is -0.646 (inactive); in assay [6] (setting [7]), -0.812; in assay [6] (measured here: PEO4 Z-AUC), -0.659.
`Cc1cc2cc(Oc3ccnc(Nc4cccc(CS(=O)(=O)NCCN(C)C)c4)n3)ccc2[nH]1`: the Potency in assay [1] is 13.1 µM (active); in assay [2], 8.33 µM (active); in assay [3] it was 5.9 µM (active). The Potency entry in assay [4] and in assay [5] was “inactive” each time. Also, the figures for the Z-AUC in assay [6], in assay [6] (setting [7]) and in assay [6] (measured here: PEO4 Z-AUC) were 0.517 (inactive), 0.192 and 0.0861, respectively.
In the case of `COc1ccc(C(=O)N2CCN(C(=O)/C=C/c3ccc(Br)cc3)CC2)cc1`, the Potency entry in assay [1], in assay [2], in assay [3], in assay [4] and in assay [5] was “inactive” in each case. Further, the Z-AUC was 1.19 (inactive) in assay [6], 1.01 in assay [6] (setting [7]) and 1.05 in assay [6] (measured here: PEO4 Z-AUC).
